Most compounds without a hit are left out; they make up all but 9.3% or so of the library.
FLuc counter: qHTS profiling assay for firefly luciferase inhibitor/activator using purifed enzyme and Km concentrations of substrates (counterscreen for miR-21 project). Luciferin 4-monooxygenase (Photinus pyralis), P08659. purified FLuc, Km substrates, luminescence inhibition. Potency, µM (doses to about 57.5 µM), inactives show at the top dose activity change, negative = inhibition, usual class: inhibitors. actives 6.9% (n = 360,000). AID 588342, 2011;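 note: plate controls were vehicle for no effect and reference inhibitor for full effect; nearly all actives have a fitted effect of over 55% in size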
Target sequence (P08659 whole entry, looked up): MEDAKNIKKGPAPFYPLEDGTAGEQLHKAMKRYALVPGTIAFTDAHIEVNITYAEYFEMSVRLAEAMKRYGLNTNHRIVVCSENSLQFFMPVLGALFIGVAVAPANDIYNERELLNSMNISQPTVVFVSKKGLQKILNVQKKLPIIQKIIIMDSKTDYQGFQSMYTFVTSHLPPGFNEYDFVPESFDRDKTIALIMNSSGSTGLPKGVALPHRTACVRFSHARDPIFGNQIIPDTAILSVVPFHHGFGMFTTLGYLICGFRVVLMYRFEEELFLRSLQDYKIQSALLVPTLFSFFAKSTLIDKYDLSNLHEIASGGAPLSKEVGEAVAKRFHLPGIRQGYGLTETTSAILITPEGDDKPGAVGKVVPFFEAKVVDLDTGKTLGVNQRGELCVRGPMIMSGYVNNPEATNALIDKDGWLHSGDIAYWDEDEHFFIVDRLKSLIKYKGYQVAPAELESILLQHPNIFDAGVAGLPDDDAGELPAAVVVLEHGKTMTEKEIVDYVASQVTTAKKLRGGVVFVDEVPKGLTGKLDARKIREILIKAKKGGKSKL
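Purified P. pyralis luciferase, 10 nM final, with Km-level 10 uM D-luciferin and 10 uM ATP in 50 mM Tris acetate pH 7.5, 10 mM Mg acetate, 0.01% Tween-20, 0.05% BSA; 6-point qHTS titration about 60 µM downward; luminescence read.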
SMN2 splice enh: qHTS Assay for Enhancers of SMN2 Splice Variant Expression; HEK293 SMN2-luciferase splicing reporter, luminescence, 30-36 h; actives 2.8% (n = 210,000); Potency, µM (top dose mostly 46.1 µM), inactives show at the top dose activity change, positive = activation, most hits filed as activators; note: % of control where 0% means no effect; nearly all actives have a fitted effect of over 55% in size
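qHTS luciferase splicing reporter: luminescence rises when SMN2 exon 7 is included in transfected HEK293 cells. Compound exposure lasted 30-36 h at 37C, with 4.5 mM final sodium butyrate as control, followed by a ONE-Glo read.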
ELG1 DNA repair: qHTS screen for small molecules that inhibit ELG1-dependent DNA repair in human embryonic kidney (HEK293T) cells expressing luciferase-tagged ELG1; HEK293T ELG1-luciferase reporter, luminescence, 16 h; DNA damage induced by 5-fluorouridine; Potency, µM (top dose mostly 46.1 µM), for the others: at the top dose activity change, negative = inhibition, usual class: inhibitors; actives 2.3% (n = 330,000); note: % is set by controls: 0 for no effect and ±100 for the full control effect; nearly all actives have a fitted effect of over 55% in size
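Cells (2,000 per well) received 5-fluorouridine plus test compound or DMSO and were incubated 16 hr at 37 °C, 5% CO2. Luciferase activity was read by luminescence 30 min after ONE-Glo addition; signal suppression marked inhibition of damage-induced ELG1 function.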
NPC1 prom act: qHTS Assay for NPC1 Promoter Activators; Huh7 NPC1 promoter luciferase reporter, 24 h; Potency, µM (highest dose often 9.22 µM), for the others: at the highest dose activation, hits mostly activators; actives 2.4% (n = 320,000); AID 485313, 2010; note: % of control where 0% means no effect; nearly all actives have a fitted effect of over 60% in size
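Stably transfected Huh7 (NPC1 promoter→luciferase), 1500 cells/well in Opti-MEM + 10% FBS, 2 h settle, then compound 24 h at 37 °C. Luminescence after 10 min with Amplite reagent.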
ELG1 genotoxic: qHTS screen for small molecules that induce genotoxicity in human embryonic kidney (HEK293T) cells expressing luciferase-tagged ELG1 | HEK293T ELG1-luciferase reporter, luminescence, 16 h | Potency, µM (titrated, usually from 46 µM), inactives show at the highest dose activity change, positive = activation, hits mostly activators | actives 1.3% (n = 330,000); note: % of control where 0% means no effect; nearly all actives have a fitted effect of over 60% in size
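Step 1: seed 2,000 HEK293T ELG1-luciferase cells per well. Step 2: add compound or DMSO, incubate 16 hr at 37 °C. Step 3: ONE-Glo, 30 min at room temperature, read luminescence.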
Rab9 prom act: qHTS Assay for Rab9 Promoter Activators; Potency, µM (series often up to 9.22 µM), for inactives: top-dose activation, negative = inhibition, actives largely listed as activators; actives 2.8% (n = 320,000); Huh7 Rab9 promoter-luciferase reporter, luminescence, 24 h; note: % of control where 0% means no effect; nearly all actives have a fitted effect of over 60% in size
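Steps: seed 1500 Huh7 Rab9-luc cells per well, rest 2 h at 37 °C; add compound in DMSO; incubate 24 h; add luciferase reagent, 10 min ambient; read luminescence.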
Starred values were filed as active, the others as inactive; ? = inconclusive; . = not tested or not shown; ! = a repeat was not active; [ ] = dose if it differs, or a comment. Calls come from the whole dose curve; as a rule, active = well fitted curve in the direction sought with a large enough effect; inconclusive = small, poorly fitted or top-dose-only effect, or another doubt; inactive = no such curve, though single readings can be large; an effect the other way counts as inactive or inconclusive. Potency is the fitted concentration of half-maximal effect.

SMILES	FLuc counter	SMN2 splice enh	ELG1 DNA repair	NPC1 prom act	ELG1 genotoxic	Rab9 prom act
Cc1cccc(-n2ncc3c(NCCCn4ccnc4)ncnc32)c1	?	7.08µM*	?	27.0%	?	?
COc1ccc(-c2cn3cccnc3n2)cc1NC(=O)Nc1ccc(Cl)cc1	6.01µM*	.	.	.	.	.
O=C(/C=C/Nc1ccc(F)cc1)c1ccco1	0.953µM*	15.8µM*	?	3.98µM*	2.06µM*	2.82µM*
CCCC(=O)N/C(N)=N/c1nc2ccccc2o1	6.75µM*	.	?	0.891µM*	?	0.708µM*
CCOc1ccc(/C=C2\SC(=S)N(CCC(=O)N(CCO)c3ccccc3)C2=O)cc1	9.53µM*	.	-17.9%	0.1%	-5.6%	-10.2%
Cc1ccc(C(=O)N2CCN(C34CC5CC(CC(C5)C3)C4)CC2)o1	6.5%	.	-11.0%	-2.7%	-3.1%	0.3%
Cc1csc(NC(=O)c2nc3nc(C)cc(C)n3n2)n1	21.3µM*	11.2µM*	?	3.55µM*	?	3.98µM*
C=CCN(c1ccc(F)cc1)S(=O)(=O)c1cc(C(=O)NC2CCC(O)CC2)ccc1Cl (configuration not stated)	4.0%	.	5.2%	-2.9%	-0.1%	-4.9%
Cc1c(C(=O)NC(C)C)oc2c1-c1[nH]ncc1CC2	-19.9%	4.4%	-9.6%	6.6%	-1.3%	-1.2%
O=C(Nc1ccccc1)C1C2CCC3C(CCC21)C3(Cl)Cl (configuration not stated)	-7.1%	-17.2%	-13.2%	-4.5%	-2.6%	-4.1%
N#C/C(=C(/O)COc1ccccc1)c1nc2ccccc2s1	19µM*	1.6%	?	-0.9%	-6.4%	-0.8%
COc1ccccc1Oc1ccc(N/C=C/C(=O)c2ccc(C)o2)cc1	7.57µM*	22.1%	-20.3%	?	11.9%	?
O=C1CC(c2ccccc2)CC(O)=C1C=Nc1ccccc1O (configuration not stated)	3.0%	0.8%	7.1%	-2.2%	4.6%	-4.5%
CN(C)/C=C/C(=O)c1ccc(-n2cccc2)cc1	10.7µM*	12.6µM*	?	3.55µM*	?	2.82µM*
COc1ccc(Oc2nc(C)cc(C)c2S(C)(=O)=O)cc1	3.3%	12.1%	3.3%	-0.3%	2.0%	1.2%
Cc1ccc(C(=O)n2cnc3ccccc32)cc1C	12µM*	.	24.6%	-2.3%	-0.3%	7.6%
COc1ccc(/C=C(\C#N)C(=O)N2CCOCC2)cc1Br	-12.7%	-14.0%	-0.3%	1.9%	0.8%	-0.3%
COc1ccc(NC(=O)c2cccc(C(=O)Nc3ccc(OC)cc3)n2)cc1	5.36µM*	-5.7%	-6.1%	2.2%	16.0%	-2.2%
O=C(CN1CC[n+]2c(-c3ccccc3)csc21)c1ccc(Br)cc1	-1.6%	.	16.4µM*	-7.9%	-11.2%	-5.5%
O=c1cc(CO)oc(CN2CCN(CCO)CC2)c1O	0.5%	-26.0%	13.3%	-3.0%	-0.1%	0.2%
CC(C)(C)N(Cc1ccccc1)C(=O)COC(=O)CN1C(=O)C2CC=CCC2C1=O (configuration not stated)	-1.9%	.	-2.8%	-6.1%	-5.2%	-0.4%
CC1=NN(c2ccccc2)C(=O)/C1=C\C=C1\N(C)c2ccccc2C1(C)C	-20.2%	-47.9%	?	-3.1%	-12.0%	-9.3%
Cc1ccsc1C(=O)OCc1nc2ccccc2c(=O)[nH]1	?	21.2%	?	14.4%	?	22.7%
CCOC(=O)C1(CC2CCCCO2)CCN(Cc2cc3ccccc3[nH]2)CC1 (configuration not stated)	2.9%	.	?	-6.7%	-12.0%	-2.4%
O=C(Nc1ccc(N2CCCCC2)c(Cl)c1)c1ccc2c(c1)OCCO2	5.36µM*	-61.0%	-26.8%	24.5%	?	28.2%
SMILES	FLuc counter	SMN2 splice enh	ELG1 DNA repair	NPC1 prom act	ELG1 genotoxic	Rab9 prom act
CC(C)(C)c1csc(NC(=O)c2c(F)c(F)c(F)c(F)c2F)n1	-0.3%	.	-9.5%	0.5%	5.8%	10.8%
COc1cccc(CNC(=O)c2nn(C)c3c2CSc2ccccc2-3)c1	-1.5%	.	.	.	.	.
CCOC(=O)/C=C/C(=O)N1CCc2ccccc21	10.7µM*	-5.7%	?	0.3%	1.1%	3.8%
CC(=O)c1cccc(Nc2nn(-c3ccc(OC(F)(F)F)cc3)nc2C(C)=O)c1	6.01µM*	-9.1%	.	.	.	.
Cc1cccc(NC(=S)NNC(=O)c2csc3c2CCC(C)C3)c1 (configuration not stated)	12µM*	18.5%	?	15.7%	24.9%	?
Cc1ccc(C(=O)CSc2nnc(C)s2)cc1	13.5µM*	?	?	2.24µM*	?	2.24µM*
Cc1nc2ccccc2c2oc(C(=O)NCc3ccc4c(c3)OCO4)cc12	-2.5%	-42.7%	?	-2.3%	-8.3%	-0.9%
COc1cc(COc2ccc3c(C)c(CC(=O)O)c(=O)oc3c2C)cc(OC)c1OC	-12.0%	.	26.2%	1.7%	4.4%	-1.4%
COC(=O)[C@]1(Cc2ccccc2)N[C@H](CN(C)C(=O)c2ccccc2)[C@@H]2C(=O)N(Cc3ccccc3)C(=O)[C@@H]21	.	.	-14.3%	.	-1.0%	.
Cc1ccc(/C=C/C(=O)NCCc2ccccc2)o1	16.9µM*	.	?	?	?	?
O=C(COC(=O)c1ccco1)Nc1ccc2c(c1)OCCO2	2.39µM*	-1.2%	4.9%	-3.0%	1.0%	0.6%
COC(=O)c1ccc2c(c1)C(=O)/C(=C/c1ccc(O)cc1)O2	?	-7.6%[1.84 µM]	?	26.6%	11.2%	?
NC(=O)C[n+]1cccc(CNC(=O)c2ccc(OC(F)F)cc2)c1	0.5%	9.8%	0.0%	1.5%	5.3%	0.0%
Fc1ccc(C2Nc3cccc4cccc(c34)N2)cc1	?	.	9.8%	?	3.5%	22.2%
COc1ccc(Br)cc1/C=C/C(=O)Nc1ccc2ccccc2c1	-4.7%	-3.9%	-9.3%	-1.3%	-0.2%	-4.8%
CN(c1ccccc1)S(=O)(=O)c1nnc(NC(=O)COc2ccccc2)s1	0.426µM*!	.	8.2%	2.5%	-1.5%	-2.4%
O=C1NC2(CCCCC2)C(=O)N1Cc1cccc(C(F)(F)F)c1	-2.7%	-30.4%	9.2µM*	-6.6%	-6.9%	0.9%

High-throughput results as filed in PubChem BioAssay.
